The record followed here is PubChem BioAssay AID1566 (Sanford-Burnham Center for Chemical Genomics, 2009).

The inhibition is the drop in the measured response relative to a control, in per cent.

Among all 290,000 compounds or so, about 1,800 (0.62%) were called active. The sample holds actives, similar compounds and a random draw of the others, so the mix is not that of the screen. No stated cut-off is given here; in the data, active means inhibition above about 50%; inactive means the rest.

The test in a line: inhibition of NOD2-driven NF-kB reporter – cell-based, luminescence, uHTS, HEK293 (AID 1566). The following applies: HEK293 NOD2/NF-kB luciferase reporter, at 4 µM, stronger effect = higher value. Background: Reporter assays use an easily measured gene product as a stand-in for the process of interest.
For `CC1CCc2c(sc(NC(=O)c3ccco3)c2C(=O)O)C1` (stereo unspecified), the inhibition is 36.1% (inactive).

Take `COc1ccc(NS(=O)(=O)/C=C/c2ccccc2)cc1`: the inhibition is 17.1% (inactive).

Turning to `CCN1CCN(C2=C(NS(=O)(=O)c3ccc(Br)cc3)C(=O)c3ccccc3C2=O)CC1`, the inhibition was 50.9% (active). Turning to `COc1ccc(CC(=O)Nc2ccc(OC)nc2)cc1`, the inhibition was 6.1% (inactive). Under `O=C(/C=C\Nc1ccc2c(c1)OCO2)c1ccccn1` stands 33.4% (inactive). Under `COc1ccc(NC(=O)COC(=O)C2CC(=O)N(c3ccc(OC(C)C)cc3)C2)cc1` (stereo unspecified) stands 6.7% (inactive); under `CCN(CC)c1ccc(/C=N/NC(=O)CNC(=O)C2COc3ccccc3O2)c(O)c1` (stereo unspecified), 69.1% (active). Under `CCOC(=O)c1ccc(CC(=O)c2ccc(O)c(O)c2O)o1` stands 8.3% (inactive); under `Cc1cccc(NC(=O)C(Cc2ccccc2)n2cccc2)c1` (stereo unspecified), 9.8% (inactive). As for `O=[N+]([O-])c1ccc(Nc2ccccc2)c2nonc12`, the inhibition was 42% (inactive). For the compound `COc1ccc(C(=O)Nc2cc(OC)c(Cl)cc2OC)cc1`, the inhibition was 4.7% (inactive). As for `Cc1cc(C(=O)COC(=O)c2ccccc2O)c(C)n1Cc1cccs1`, the inhibition was 89.6% (active). The value for `CC(C)(C)OC(=O)N1CCC(c2cc(=O)n3[nH]c(-c4ccc(Cl)cc4)cc3n2)CC1` was 8% (inactive). The value for `O=C(CSc1nc2ccccc2s1)N/N=C/c1ccc(C(=O)O)cc1` was 12.9% (inactive); that for `Cc1c(C(=O)N2CCN(c3ccccn3)CC2)sc2ncnc(N3CCOCC3)c12` was -1.8% (inactive). The value for `COc1ccc(-n2c3c(cc(C#N)c2=O)C(=O)CCC3)cc1` was 6.2% (inactive); that for `O=C1Nc2ccccc2S/C1=C\C(=O)N1CCCC1` was -4% (inactive).

With `CN(C)C1(CNC(=O)C2CCN(S(=O)(=O)c3cc(Cl)ccc3Cl)CC2)CCCCC1`, the inhibition is -8.8% (inactive). The value for `Cc1cc(C2=NNC(=NCCc3ccccc3)SC2)c(C)n1CC1CCCO1` (stereo unspecified) was -32.5% (inactive); that for `c1ccc(CNc2nc(NCc3ccccc3)c3ccccc3n2)cc1` was -4.4% (inactive); that for `O=S(=O)(Nc1nc2ccccc2nc1Nc1ccc2c(c1)OCO2)c1ccccc1` was 26% (inactive). For the compound `CCCCN1C(C)=CC(=C2C(=O)c3ccccc3C2=O)C=C1C`, the inhibition is -61.1% (inactive). The value for `CCOC(=O)C1=C(c2ccccc2)O/C(=C(\C(=O)OC)C(F)(F)F)S1` was -23% (inactive); that for `CCC(CC)N1CCN(S(=O)(=O)c2ccc(OC)cc2)CC1` was -0.3% (inactive); that for `CC1(C)Cc2c(sc(NC(=O)c3ccccc3)c2C(=O)O)CO1` was -27.1% (inactive). On to `COc1ccc(/C=N\Nc2ncc(F)c(N3CCOCC3)n2)cc1OC`, for which the inhibition was 3.5% (inactive). The value for `Cc1c(=O)n(OCc2ccccn2)c2ccccc2[n+]1[O-]` was 9.3% (inactive).

Regarding `O=C(CCC(=O)Nc1ccc(Cl)cc1Cl)N/N=C/c1ccc([N+](=O)[O-])o1`, the inhibition was 33.1% (inactive). Under `CCC(=O)N1CCN(c2nc(C)nc3sc(C)c(C)c23)CC1` stands 8.8% (inactive); under `O=C(Cc1ccc(Cl)cc1)Nc1ccccc1Sc1ccccc1`, 0.7% (inactive); under `Cc1ccc2nc(-c3ccc(O)c(O)c3)cn2c1`, -51.7% (inactive).

On to `O=C1C=C(c2cccs2)C[C@H](c2ccccc2)[C@H]1n1nnc([N+](=O)[O-])n1`, for which the inhibition was 21.7% (inactive). Under `O=[N+]([O-])c1ccc(-c2c(O)c3ccccc3c3nc4ccccc4nc23)cc1` stands 58.6% (active). The value for `COc1ccc2[nH]c(C)c(CCNC(=S)Nc3cccc(C)c3)c2c1` was -5.2% (inactive). In the case of `C=C1CCC[C@]2(C)C[C@H]3OC(=O)C(CNC(C)(CO)CO)[C@H]3CC12` (stereo partly specified), the inhibition was 3.4% (inactive). The value for `C[C@H]1O[C@@H](O[C@H]2[C@@H](O)C[C@H](O[C@H]3[C@@H](O)C[C@H](O[C@H]4CC[C@@]5(C)[C@H](CC[C@@H]6[C@@H]5C[C@@H](O)[C@]5(C)[C@@H](C7=CC(=O)OC7)CC[C@]65O)C4)O[C@@H]3C)O[C@@H]2C)C[C@H](O)[C@@H]1O` was 77.7% (active); that for `c1ccc2c(c1)nc(-c1ccncc1)n2CCNc1nc(CN2CCCCC2)cs1` was 18.5% (inactive). With `COc1cccc(Oc2c(C)oc3c(CN4CCCCC4)c(O)ccc3c2=O)c1`, the inhibition was 18.7% (inactive). Under `N/C(=N\N=C/c1ccc(Br)cc1)N/N=C\c1ccc(Br)cc1` stands -5.9% (inactive); under `O=C1c2cc(F)ccc2-n2c1nc1ccccc1c2=O`, 63.4% (active); under `CCOc1ccc(N2C(N)=NC(N)=NC2(C)C)cc1`, -5.6% (inactive). Under `CCn1cc(CNC(=O)c2ccc3nc(Cc4ccc(OC)cc4)oc3c2)cn1` stands 54.1% (active); under `COc1ccc(-n2c(C)cc(C(=O)COC(=O)c3cc(NC(=O)c4cccs4)c(OC)c(OC)c3)c2C)cc1`, 12.4% (inactive). As for `Cc1cccc(-n2ncc3c(N(C)C4CCCCC4)ncnc32)c1`, the inhibition is 72.3% (active). Under `C=C(C)COc1ccc(-c2nc(N)nc(C)c2-c2ccc(OC)cc2)c(O)c1` stands 20.5% (inactive); under `CC1CCN(C(=S)c2cn(Cc3ccccc3F)c3ccccc23)CC1`, 10.5% (inactive); under `CC(=O)Nc1ccc(OS(=O)(=O)c2ccc(Cl)cc2)cc1`, 12.5% (inactive).

Consider `CC(C)(C)C(=O)Nc1cc2nn(-c3ccccc3)nc2cc1Cl`, for which the inhibition was 76.2% (active). For the compound `O=C(NCc1cccc(C(F)(F)F)c1)C1CC(c2c(Cl)cccc2Cl)=NO1` (stereo unspecified), the inhibition is -28.5% (inactive).

In the case of `COCCSc1nnc(NC(=O)C2CC(=O)N(CCc3ccc(F)cc3)C2)s1` (stereo unspecified), the inhibition was 16.7% (inactive). The value for `COc1ccc(-n2ncc3c(N4CCCCC4)ncnc32)cc1` was 67.7% (active); that for `CCOc1ccc(N=C2SC(C(=O)Nc3ccccc3C#N)C(N)=C2C(=O)Nc2ccc(Cl)cc2)cc1` (stereo unspecified) was 13.4% (inactive).

Regarding `CCOC(=O)C1CCN(c2ncnc3c2cnn3-c2ccc(Cl)cc2)CC1`, the inhibition was 57.5% (active). Under `COc1ccccc1C(CNc1ncnc2sc(C)c(C)c12)N(C)C` (stereo unspecified) stands 18.9% (inactive). Under `Cc1ccccc1NS(=O)(=O)c1cc(OCC(N)=O)c(C)cc1Cl` stands 0.2% (inactive); under `CCN=C1NN=C(c2cc(C)n(Cc3ccco3)c2C)CS1`, 82.2% (active). Under `CNc1nnc(-c2cc3ccccc3oc2=O)s1` stands -76.8% (inactive); under `COc1ccc(NC(=O)c2sc3nc(N4CCOCC4)c4c(c3c2N)CCCC4)c(OC)c1`, 30.8% (inactive).

`CC(C)(C)n1nnnc1C(c1ccncc1)N1CCN(c2ccc(O)cc2)CC1` (stereo unspecified): the inhibition is -4.7% (inactive).

`C=CCNC(=O)c1c(Cl)cccc1Cl`: the inhibition was 11.9% (inactive). The value for `Cc1c(CCC(=O)O)c(=O)oc2c(C)c(OCc3cc4c(cc3Cl)OCO4)ccc12` was 35% (inactive); that for `Cc1cccc(Oc2ccc(NC(=O)c3ccccc3C(=O)O)cc2)c1C` was 8.6% (inactive).

As to `CN(Cc1ccccc1)c1ncnc2ccc(Br)cc12`, the inhibition is 20.7% (inactive). In the case of `CCc1cc(=O)oc2cc(C)cc(OCC(=O)C(C)(C)C)c12`, the inhibition was 8.9% (inactive). Take `Cc1ccc(Cn2c(SC3CCOC3=O)nc3ccccc3c2=O)cc1` (stereo unspecified): the inhibition is -3.1% (inactive). The value for `Clc1ccc(-c2nc3n(n2)Cc2ccccc2-3)cc1` was -152% (inactive). The value for `COC(=O)C(C)Oc1ccc(-c2nccc(-c3cccs3)n2)cc1` (stereo unspecified) was -13.1% (inactive); that for `COc1ccc(F)cc1CN1CCN(c2ncnc3scc(-c4ccccc4)c23)CC1` was 19.8% (inactive). In the case of `CN1CCN(C(=O)C2CC(=O)N(c3ccc(Cl)cc3)C2)CC1` (stereo unspecified), the inhibition is -8.8% (inactive). The value for `O=C(Nc1nnc(S(=O)(=O)N2CCCCC2)s1)c1ccc(Cl)cc1` was 47.8% (inactive). Under `CCN(CC)S(=O)(=O)c1cc(NC(=O)[C@@H](NC(N)=O)C(C)C)ccc1C` stands 6.6% (inactive). Under `CN(C)C(=O)c1ccc2c3c(cccc13)CC2` stands 17.8% (inactive).

As to `Cc1ccc(CC(=O)Nc2ccc(C(=O)N3CCCCC3)cc2)cc1`, the inhibition is 0.3% (inactive). The value for `O=C(CCCn1c(=S)[nH]c2cc3c(cc2c1=O)OCO3)N1CCN(c2ccc(F)cc2)CC1` was 27.2% (inactive); that for `COC(=O)c1ccc(C(=O)NC(=S)Nc2nc3c(s2)CCCC3)cc1` was 5.1% (inactive). The value for `Cc1cc(-n2c(C)cc(C(=O)CSc3nc4ccccc4c(=O)n3Cc3ccco3)c2C)no1` was 18.1% (inactive). In the case of `CC(=O)CSc1nnc(Cc2ccc([N+](=O)[O-])cc2)o1`, the inhibition was 9.2% (inactive). Under `COc1ccc(-c2oc3cccnc3c2-c2ccc(OC)nc2)cc1` stands -2.2% (inactive); under `OCCC1CN(Cc2cccn2-c2ccccn2)CCN1C1CCCCC1` (stereo unspecified), -19.4% (inactive); under `COc1ccc(N2CCN(C(=O)c3nc4nc(C)cc(C)n4n3)CC2)cc1`, 7.4% (inactive).

As to `COc1ccc(-n2nc(C(=O)NCC(=O)N3CCN(Cc4ccccc4)CC3)c3ccccc3c2=O)cc1`, the inhibition was -1.4% (inactive). Under `CCc1ccc(-c2nc(CSCC(=O)NCc3ccco3)c(C)o2)cc1` stands 50% (active); under `O=C(CN1CCN(S(=O)(=O)c2ccc(Cl)cc2)CC1)NC1CCCC1`, -2.2% (inactive). `Cc1ccc(C(=O)Nc2cccc(C(F)(F)F)c2)cc1Nc1cnccn1`: the inhibition was 14% (inactive). Under `Cc1ccc2nc(NC(=O)CCCc3nc4ccccc4s3)sc2c1` stands -14.6% (inactive); under `COCCn1c(Cc2cccn2C)nnc1SCC(=O)NCc1ccc2c(c1)OCO2`, 5.3% (inactive). Under `COCc1cc(C)nc(SCC(=O)Nc2ccccc2N2CCOCC2)c1C#N` stands 40% (inactive); under `Cc1nc2sccn2c(=O)c1S(=O)(=O)Nc1ccc(N2CCOCC2)c(Cl)c1`, 33.7% (inactive). Under `CCOc1cccc(/C=N/NC(=S)Nc2ccccc2[N+](=O)[O-])c1O` stands 64.7% (active); under `CCC(=O)c1ccc(O)c(CC=C(C)C)c1`, 54.6% (active); under `COc1ccc(NC(=O)CSc2ccc(-c3sc(C)nc3C)nn2)cc1`, 4.8% (inactive).
